# Reference: publication PMC7819943, “Rice protein-binding microarrays: a tool to detect cis-acting elements near promoter regions in rice”
# In all, about 35,000 sequences were measured (“fluorescence intensity (a.u.)”: median about 10,000, highest 2% from about 52,000 on). The sample holds the highest values, similar sequences and a random draw of the others, so the mix is not that of the screen.
# Target: T1, OsWOX13 (Oryza sativa, UniProt Q5QMM3 1-267)
# T1 sequence: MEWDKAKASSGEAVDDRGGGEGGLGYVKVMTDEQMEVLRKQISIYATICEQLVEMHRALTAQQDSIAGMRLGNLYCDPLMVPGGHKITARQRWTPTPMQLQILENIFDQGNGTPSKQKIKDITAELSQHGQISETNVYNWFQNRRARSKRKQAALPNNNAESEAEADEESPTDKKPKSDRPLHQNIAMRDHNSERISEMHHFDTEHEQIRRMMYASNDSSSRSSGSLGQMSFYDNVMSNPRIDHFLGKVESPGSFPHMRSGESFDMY
# Experiment: protein-binding microarray (RPBM); PBS, 2% BSA, 51.3 ng/ul salmon testes DNA, 50 uM zinc acetate, 200 nM TF, 25 C, 1 h; high values mean tight binding
# Settings: protein: recombinant; tags: N-terminal polyhistidine and DsRed monomer fusion (pET32a); label: CyDye5-dUTP incorporated in the synthesized complementary strand; 3' TTTTT single-stranded linker to array surface; dsDNA, one strand shown
# Summary of the method: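 The binding signal for each feature is its fluorescence intensity in arbitrary units. An Axon 4000B scanner was used to read a custom Agilent array that had been made double-stranded with Cy5-dUTP primer extension, blocked with 2% BSA, incubated at 25 °C for 1 h with 200 nM protein in PBS, 2% BSA, salmon testes DNA and 50 µM zinc acetate, and washed. The protein was an N-terminal polyhistidine–DsRed transcription factor fusion from E. coli BL21-CodonPlus, purified on Ni–NTA.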
row,Sequence,binding signal
1,TCTTTGATTGGTGGCGGTGTTGAATTGAATTGAATTGATCCGGAGTCACCTAGTGCAG,46300 fluorescence intensity (a.u.)
2,GCCTAATTAATCCATGATTAGCCTATGTGATGCTATAGTACGGAGTCACCTAGTGCAG,52700 fluorescence intensity (a.u.)
3,ACATTCCAAAATTTGACCAAATTTGTTCACTCGTTGACTGCGGAGTCACCTAGTGCAG,3660 fluorescence intensity (a.u.)
4,AAGTAATTTAGTCAACTCTAAAAGTAACTATGTGTGTGTGCGGAGTCACCTAGTGCAG,17300 fluorescence intensity (a.u.)
5,AAGAGATTGGAATCGGGCGTACCGGAGAACTTTGGAGATGCGGAGTCACCTAGTGCAG,12100 fluorescence intensity (a.u.)
6,TACAATCTGATTAATTAATTAGCACGGAAAATAATGTCAACGGAGTCACCTAGTGCAG,59200 fluorescence intensity (a.u.)
7,GAGAGATGATGGGCTGGTTTGGTTTGAGGCCTAAATTAGGCGGAGTCACCTAGTGCAG,3660 fluorescence intensity (a.u.)
8,ACGCCATGATTTGACAATGTGATGCTACAGTAAACATTTGCGGAGTCACCTAGTGCAG,23300 fluorescence intensity (a.u.)
9,TGATAATAATCTGTTCAATAATTTATCTTAAACAGGGCCTCGGAGTCACCTAGTGCAG,11200 fluorescence intensity (a.u.)
10,CCGAATTTCTATTATTTCTTAATTGTATTTCTATATGGACCGGAGTCACCTAGTGCAG,7410 fluorescence intensity (a.u.)
11,ACAAAACCAACTAATTAGGCAGGCAGCCATTTACCTCCATCGGAGTCACCTAGTGCAG,5480 fluorescence intensity (a.u.)
12,TATTTAAATTCAAATTGAAATTCAAATTTAAATCGGATATCGGAGTCACCTAGTGCAG,16800 fluorescence intensity (a.u.)
13,TTCTGATTTGCCCCTATCTTATTGAGATTGCTTGTGTGATCGGAGTCACCTAGTGCAG,30600 fluorescence intensity (a.u.)
14,CCAGTCAAGGGAACAGATTGACCAATCGTTCACACCAGTGCGGAGTCACCTAGTGCAG,18400 fluorescence intensity (a.u.)
15,CATGATGATAGTGATAGCAACTCAAGCAATACTAACGCACCGGAGTCACCTAGTGCAG,14700 fluorescence intensity (a.u.)
16,GTGACTGATTGACAGTATCAACCATCTAGTGTTAAGATAGCGGAGTCACCTAGTGCAG,52800 fluorescence intensity (a.u.)
17,AGGGAAAGTTGTGATTGAGGGAGGATGTTAGATAATGTTACGGAGTCACCTAGTGCAG,10100 fluorescence intensity (a.u.)
18,TAAATTGATCAAATTGCCATTTGGAGTGCAGTGACGGGCTCGGAGTCACCTAGTGCAG,54900 fluorescence intensity (a.u.)
19,TTCCGGACGTGTGATTGCGATGAGACGTGTTGCAATATCCCGGAGTCACCTAGTGCAG,7260 fluorescence intensity (a.u.)
20,ATAATGGGAAATGGAGGGTGGGATTGGGATTAGAAAATGACGGAGTCACCTAGTGCAG,3290 fluorescence intensity (a.u.)
21,GTAATTATAATAATGAGTTACTGATCGAGAGGAGGAGAGGCGGAGTCACCTAGTGCAG,7580 fluorescence intensity (a.u.)

row,Sequence,binding signal
1,TGTGATGTATTTGATTTATGATGTATTTATTTGTGTGTATCGGAGTCACCTAGTGCAG,20700 fluorescence intensity (a.u.)
2,GTCAATTTAGATTGCCGCGCTTACAATTAGTTCTCAGGAACGGAGTCACCTAGTGCAG,15100 fluorescence intensity (a.u.)
3,TGATAGATGGAAAATAAATTGGTAAAATTAGTAGATGGGACGGAGTCACCTAGTGCAG,39700 fluorescence intensity (a.u.)
4,TATTAATTACAGATTGACAAAACACAAGATTTGCCTGTATCGGAGTCACCTAGTGCAG,61800 fluorescence intensity (a.u.)
5,TCTAATGATAAATCATTTATCACTAATTGTAAGAGTGGTACGGAGTCACCTAGTGCAG,53400 fluorescence intensity (a.u.)
6,TGCCTTTGATTAATGTCATGATGTCACATGCTGAGATTCACGGAGTCACCTAGTGCAG,11900 fluorescence intensity (a.u.)
7,ATACATTAATTTGATGCCCCAATAGAAGCACGCCAATCATCGGAGTCACCTAGTGCAG,12000 fluorescence intensity (a.u.)
8,ATCTAGAATTAGATGTGACATATCGTAGTACTATGAACCTCGGAGTCACCTAGTGCAG,4830 fluorescence intensity (a.u.)
9,TCTGTATGGTCTACTTGTTTGATTGATTGATAATTTTACACGGAGTCACCTAGTGCAG,22300 fluorescence intensity (a.u.)
10,CTGATTAGCATGCAGGATAGGAACTGATCTGTACTTGTCGCGGAGTCACCTAGTGCAG,22300 fluorescence intensity (a.u.)
11,AAAATTGACTAGAGTGCTCTCACAAAATAAACTAGAGAGACGGAGTCACCTAGTGCAG,7000 fluorescence intensity (a.u.)
12,GAACTTTACCGAATTTGTAAATTAGATGTAAACTCATTTTCGGAGTCACCTAGTGCAG,3580 fluorescence intensity (a.u.)
13,GCCTGATTAATTGATTAATTCTCCAGCTGCATCACATTGACGGAGTCACCTAGTGCAG,63700 fluorescence intensity (a.u.)
14,AGGGTGATTGACAGGTGGGTCCATCCCCTCACATGCCAGGCGGAGTCACCTAGTGCAG,64800 fluorescence intensity (a.u.)
15,ATGATTGAATGAATGAAACCCTAGTTTGTTTTGATTTGTACGGAGTCACCTAGTGCAG,54400 fluorescence intensity (a.u.)
16,CTCGAGGTCAAATCTTGATTAATTATGCTAATTAACGCGACGGAGTCACCTAGTGCAG,16800 fluorescence intensity (a.u.)
17,GTGATAATTGCAAAATTAGGAATTATGCAAGGGGTGTAGACGGAGTCACCTAGTGCAG,49400 fluorescence intensity (a.u.)
18,TCCTGATTGTTCACAATTGTGCTAGTTCAAACAAGGCAAACGGAGTCACCTAGTGCAG,24800 fluorescence intensity (a.u.)
19,TAAAAGATTTGTATCACAAATTAGTCGCAATTTGTATAATCGGAGTCACCTAGTGCAG,9610 fluorescence intensity (a.u.)
20,TTTAATCTTTAATATTGATTTTGCCACCAACTAAAACGGCCGGAGTCACCTAGTGCAG,4660 fluorescence intensity (a.u.)
21,GGACGTATATATACATTGATTAATACCAAATCCTCAGCACCGGAGTCACCTAGTGCAG,4520 fluorescence intensity (a.u.)
